# D1 antagonist: Antagonist of Human D 1 Dopamine Receptor: qHTS | D(1A) dopamine receptor (Homo sapiens), P21728 | HEK293 TREx D1 cells, calcium flux, dopamine EC80; active compounds read low | activity change, negative = inhibition, % at 10 µM | 3.2% of 360,000 active | AID 504652, 2011; in the data active = activity change below about -30%; note: % is set by controls: 0 for no effect and ±100 for the full control effect
#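 Inducible Hek293 Trex D1 cells (tetracycline, overnight, 30 C). Calcium dye 30–90 min RT. Antagonist mode: EC80 dopamine added after 180 s compound read.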
# D3 antag: qHTS of D3 Dopamine Receptor Antagonist: qHTS; 2.5% of 360,000 active; max response, negative = inhibition, %; D(3) dopamine receptor (Homo sapiens), P35462; AID 652054, 2013; D3R cells, DiscoveRx beta-arrestin luminescence, antagonist mode; active compounds read low; in the data active = max response below about -50%; inconclusive = no clear call, values can overlap the other calls; note: % is set by controls: 0 for no effect and ±100 for the full control effect
# Target sequence (P35462 whole entry, looked up): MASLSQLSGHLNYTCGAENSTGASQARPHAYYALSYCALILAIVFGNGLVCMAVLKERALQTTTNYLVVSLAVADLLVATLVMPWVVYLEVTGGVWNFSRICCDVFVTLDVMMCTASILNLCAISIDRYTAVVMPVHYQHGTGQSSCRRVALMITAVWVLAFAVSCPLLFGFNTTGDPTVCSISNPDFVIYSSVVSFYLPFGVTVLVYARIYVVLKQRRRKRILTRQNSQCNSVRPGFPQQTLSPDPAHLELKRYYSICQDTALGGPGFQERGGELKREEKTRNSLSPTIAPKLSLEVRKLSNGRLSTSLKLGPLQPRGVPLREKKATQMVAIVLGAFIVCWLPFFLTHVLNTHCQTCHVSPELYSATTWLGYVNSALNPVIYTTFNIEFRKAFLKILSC
#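 Cells plated overnight at 1500 cells/well, then exposed to library compounds with dopamine controls for 90 minutes at 37 degrees C. DiscoveRx reagent added for 30–60 minutes at room temperature; luminescence read, quantitative HTS format.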
# ERG-DNA inh: qHTS for Small Molecule Inhibitors of the ERG Ets/DNA interaction. 0.028% of 370,000 active. Potency, µM (series often up to 76.9 µM), without a hit: at the top dose FP activity, negative = inhibition, hits mostly inhibitors. fluorescence polarization, His-ERG Ets domain / labelled DNA. Transcriptional regulator ERG (Homo sapiens), P11308; active = well fitted inhibition curve with a large enough effect in the polarisation, with a control signal flat; inconclusive = small, poorly fitted or top-dose-only effect, or effect the other way, or a change in a side signal; inactive = no such curve, though single readings can be large or run the other way; the % refers to the polarisation;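 note: polarization taken with two DNA probes labelled with fluorescein and Texas red; potency is the fitted concentration of half-maximal effect; % of control where 0% means no effect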
#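 His-tagged ERG Ets domain (1 uM in the protein solution; 300mM KCl, 50mM Tris-HCl, 1mM EDTA, 1mM DTT, pH 7.5) received compound, then a probe mix of 5 nM fluorescein-DNA and 100nM Texas-615-DNA. Fluorescence polarization was read for both dyes.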
# D1 ag: Allosteric Agonists of the Human D1 Dopamine Receptor: qHTS; D(1A) dopamine receptor (Homo sapiens), P21728; HEK293 T-REx D1 cells, calcium flux, agonist mode; activation, % at 2 µM; 1% of 360,000 active; AID 504660, 2011; in the data active = activation above about 30%; note: 0% is about no effect
#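 Inducible HEK293 T-REx D1 cells, force-coupled to calcium signalling, were plated at 4000 cells/well with tetracycline and held overnight at 30 C. After no-wash calcium dye loading, compound-evoked calcium rise over 180 s flagged agonists.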
# D1 PAM: Potentiators of Human D1 Dopamine Receptor: qHTS; D(1A) dopamine receptor (Homo sapiens), P21728; HEK293 TREx D1 cells, calcium flux, dopamine EC20 potentiation; potentiation, % at 10 µM; 0.036% of 360,000 active; in the data active = potentiation above about 30%; note: 0% is about no effect
# D3 ag: qHTS of D3 Dopamine Receptor Agonist: qHTS; 0.58% of 410,000 active; D3R DiscoveRx beta-arrestin cells, luminescence, 90 min; AID 652048, 2013; max activation, %; in the data active = max activation above about 30%; note: 0% is about no effect
#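 Agonist mode: compounds and dopamine controls were applied to plated cells for 90 min at 37 degrees C after an overnight attachment at 1500 cells/well. Luminescent read-out followed 30 - 60 minutes at room temperature with DiscoveRx detection reagent.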
# Starred values were filed as active, the others as inactive; ? = inconclusive; . = no result given. A selection: hits, their analogues and other compounds. The true share with any hit is near 6.1%.
SMILES,D1 antagonist,D3 antag,ERG-DNA inh,D1 ag,D1 PAM,D3 ag
COc1ccc(/C=C2\CCc3c2nc2ccccc2c3C(=O)O)cc1OC,22,-17,1%,2,-2,-9
O=C(c1cc(C2CC2)on1)N1CCOCC1,5,5,-4%,4,2,0
O=C1c2ccccc2-c2onc3ccc(N4CCCC4)c1c23,-21,?,18µM*,167*,8,-8
CC(C)(C)c1ccc(OCC(=O)NCCN2CCCC2)cc1,10,-57*,-6%,15,5,0
Cn1ccc2c(N(Cc3ccccc3)Cc3ccccc3)cc3c(c21)C1CCC3C1 (stereo unspecified),.,-56*,.,.,.,-10
COC(=O)C1=C(C(=O)c2ccccc2)C(c2ccc(OC)c(OC)c2)Nc2nnnn21 (stereo unspecified),-22,-75*,6%,4,-6,-4
Cn1cc(CN2CCN(Cc3ccc4c(c3)OCO4)CC2)c(-c2ccccc2F)n1,-31*,?,-3%,0,-6,-2
Cc1cc(Nc2ccccc2)n(C(=O)c2ccc(Cl)cc2)n1,2,6,.,-1,-3,3
N#Cc1nc(-c2ccc(OCc3ccccc3)cc2)oc1NCc1ccco1,4,0,-4%,1,-4,0
Cc1ccc(CN2CCN(C3CCCC3)C(CCO)C2)s1 (stereo unspecified),-23,-51*,-2%,3,-5,-23
COc1ccc(-c2ccc(-c3noc(-c4ccccc4)n3)c(OC)n2)cc1,-46*,45,-7%,3,-9,17
COCCNC(=S)N(CCc1c(C)[nH]c2ccc(Cl)cc12)Cc1cccnc1,6,20,-6%,9,-4,1
O=C(/C=C/c1ccc(Cl)cc1Cl)n1cccn1,5,-59*,-1%,2,-3,0
CN(C)CCNC(=O)c1ccc2c(c1)N(Cc1ccccc1)C(=O)c1ccccc1S2(=O)=O,-5,.,-9%,8,0,-9
C[C@]12CCC(=O)CC1CCC1C2CC[C@@]2(C)C1CC[C@@]21CCO1 (stereo partly specified),0,-19,-3%,3,-4,6
CCc1cccc(NC(=O)C2CCCN(S(=O)(=O)c3c(C)[nH]c(=O)[nH]c3=O)C2)c1 (stereo unspecified),2,-15,7%,2,-6,2
CSc1ccc(CN2CCC(C)(Oc3ccc(-n4ccnc4)cc3)C2)cc1 (stereo unspecified),.,-97*,.,.,.,-22
COC(=O)c1nnn(-c2nonc2N)c1CN1CCCC1,-1,3,-21%,1,-3,-5
COc1cc(OC)cc(-c2nc(-c3cccc(C)c3)no2)c1,-2,.,-6%,15,-5,-2
CC1CCCN(C/C=C/c2ccccc2[N+](=O)[O-])C1 (stereo unspecified),1,-91*,3%,1,-7,-50
Cn1nnnc1SCC(=O)Nc1ccc(Oc2ccc(Cl)cc2)cc1,-30*,-6,.,10,-2,-3
Cc1ccc(NC(=S)C2=C(O)c3sccc3N(C)S2(=O)=O)cc1,.,-88*,-15%,-2,-2,4
O=C(Nc1ccc(C(F)(F)F)cc1)c1ccccc1,-49*,-20,0%,1,-12,-4
O=C(CSCc1ccc(F)cc1)N1CCN(c2ccccc2F)CC1,-58*,.,-5%,1,-2,2
Cc1cc(-n2c(SCC(=O)Nc3ccc(Br)cc3)nc3n[nH]c(C)c3c2=N)ccc1Cl,-2,-17,-7%,1,-7,0
SMILES,D1 antagonist,D3 antag,ERG-DNA inh,D1 ag,D1 PAM,D3 ag
COC(=O)CN(c1ccc(C)cc1)S(=O)(=O)c1c(C)[nH]c(=O)[nH]c1=O,-1,5,.,1,1,3
O=[N+]([O-])c1ccc(-c2nc(C(Cl)Cl)c3ccccc3n2)cc1,-6,-59*,6%,0,0,-13
CC(=O)c1ccc(OCC(O)CN(C)Cc2cccs2)cc1 (stereo unspecified),-43*,?,-6%,37*,1,-4
CN1CCN(c2nc(-c3cccs3)cc(C(F)(F)F)n2)CC1,31,-94*,-5%,6,-14,-5
CCOc1ccc2nc(N3CCC(C(=O)NCCCN4CCOCC4)CC3)sc2c1,4,-17,-4%,1,1,5
CN(Cc1ccccc1)C(=O)C1CCCN(Cc2ccc(Cl)cc2)C1 (stereo unspecified),-21,-68*,5%,19,-11,-17
FC(F)Oc1ccc(-c2csc(=Nc3cccnc3)n2CC2CCCO2)cc1 (stereo unspecified),-31*,43,-1%,15,-2,17
Fc1cccc(CN2CCN3CCCC3C2C2CCCCC2)c1 (stereo unspecified),-7,?,-6%,0,1,-26
Cc1csc(SCC(=O)N2CCN(S(=O)(=O)c3ccccc3)CC2)n1,-13,-5,2%,2,6,-5
Cc1ccc(CS(=O)(=O)c2ccccc2-c2nnc(-c3ccc(Cl)cc3)o2)cc1,-39*,25,0%,15,-6,5
Cn1c(-c2ccc(Br)cc2)cnc1NCc1cccnc1,-1,-62*,-13%,0,-1,-3
Cc1ccc2c(c1)N(C(=O)CCC(=O)NCCN1CCOCC1)CC(C)O2 (stereo unspecified),-36*,0,-16%,0,-5,3
CCOC(=O)c1oc2ccccc2c1NC(=O)COC,-3,-52*,-2%,-2,0,-7
COc1ccccc1/C=C/CN1CCC(Oc2ccc(C(=O)N3CCCC3)cc2)CC1,-20,-68*,-2%,3,-4,-13
COc1ccc(S(=O)(=O)N2CCOC2CNC(=O)C(=O)NCc2ccccn2)cc1 (stereo unspecified),.,1,-8%,.,.,-2
S=C(Nc1ccc(CN2CCCCC2)cc1)Nc1cccc(Cl)c1Cl,11,-76*,-3%,3,-4,-55
Cc1ccc(Cl)cc1-c1cc(C(=O)NCc2ccc(C(F)(F)F)cc2)[nH]n1,.,-54*,.,.,.,-11
O=C1c2ccccc2-c2onc3ccc(NCc4ccco4)c1c23,-2,-4,?,122*,-8,-4
